This is an account of results in PubChem BioAssay (Tox21).

Results filed as inconclusive are left out. Where a call stands in place of a potency, no number is given. Activity calls are given as the source filed them. Calls follow the shape of the dose curve; as a rule, active = well fitted cell-killing curve with a large enough effect in the repeat runs; inconclusive = weak or mixed curves, or effect the other way; inactive = flat fitted curve, though single readings scatter.

A short description of the experiment: Nuclear factor erythroid 2-related factor 2/antioxidant responsive element (Nrf2/ARE) small molecule agonists: qHTS cell viability counter screen in human keratinocytes (AID 1919968). Also: nearly all actives have a fitted effect of over 55% in size. Particulars: KeratinoSens HaCaT ARE cells viability, CellTiter-Fluor, 24 h; series mostly up to 92.4 µM. The gist of the method: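 Parallel cytotoxicity read: KeratinoSens HaCaT cells, compound treatment 23 h, viability by CellTiter-Fluor fluorescence 1 h post-reagent.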
Potency is read from the fitted curve at half-maximal effect.

On to `C=C(C)CC(C)(C)C`, for which the Potency entry is “inactive”.

With `CCCC[P+](CCCC)(CCCC)CCCC`, the Potency result was “inactive”.

As for `CC(=O)CC(c1ccccc1)c1c(O)c2ccccc2oc1=O` (stereo not given), the Potency result is “inactive”.

As to `CC(COc1ccccc1)N(CCCl)Cc1ccccc1` (stereo not given), the Potency entry is “inactive”.

Turning to `CCCCOC(=O)c1ccc(O)cc1`, the Potency result is “inactive”.

For `CCc1cc(C(N)=S)ccn1`, the Potency entry is “inactive”.

On to `CCCCOC(=O)CCCCCCCCC(=O)OCCCC`, for which the Potency entry was “inactive”.

Consider `Cc1cccc(C)c1`, for which the Potency result is “inactive”.

Take `CC(=O)Nc1cccc(O)c1`: the Potency result is “inactive”.

With `CC(C)NCC(O)c1ccc(O)c(O)c1` (stereo not given), the Potency entry is “inactive”.

On to `CCC(C)OC(=O)c1ccc(O)cc1` (stereo not given), for which the Potency entry is “inactive”.

`O=S(=O)(O)NC1CCCCC1`: the Potency result was “inactive”.

For the molecule `CCCCC(CC)COC(=O)CCCCC(=O)OCC(CC)CCCC` (stereo not given), the Potency entry was “inactive”.

On to `Oc1ccccc1`, for which the Potency result was “inactive”.

`NC(N)=Nc1nc(CSCC/C(N)=N/S(N)(=O)=O)cs1`: the Potency result is “inactive”.

In the case of `CCC(C)C=O` (stereo not given), the Potency result was “inactive”.

Turning to `O=C(O)CN(CC(=O)O)CC(=O)O`, the Potency entry was “inactive”.

Take `CC1(C)O[C@@H]2C[C@H]3[C@@H]4CCC5=CC(=O)C=C[C@]5(C)[C@@]4(F)[C@@H](O)C[C@]3(C)[C@]2(C(=O)CO)O1`: the Potency result was “inactive”.

As for `CCCC(=O)O`, the Potency result is “inactive”.

With `CC1(C)O[C@@H]2[C@@H](CO[C@@]3(COS(N)(=O)=O)OC(C)(C)O[C@@H]23)O1`, the Potency result is “inactive”.

Consider `Cc1ccc(S(=O)(=O)O)cc1`, for which the Potency result is “inactive”.

For the molecule `C[Si](C)(C)N[Si](C)(C)C`, the Potency entry was “inactive”.

With `COC(=O)c1ccc(C=O)cc1`, the Potency entry is “inactive”.

Take `CCCCCCCCCC`: the Potency result was “inactive”.

Consider `Nc1ccc(S(N)(=O)=O)cc1`, for which the Potency result is “inactive”.

In the case of `CCO[Si](CCCN)(OCC)OCC`, the Potency result is “inactive”.

As for `Cc1ccc(C(C)C)cc1`, the Potency entry is “inactive”.

Take `CC1(C)NC(=O)N(c2ccc([N+](=O)[O-])c(C(F)(F)F)c2)C1=O`: the Potency entry is “inactive”.

As to `Brc1ccc(Br)c(Br)c1`, the Potency entry is “inactive”.

As for `COc1cc2c(c(OC)c1OC)-c1ccc(OC)c(=O)cc1[C@@H](NC(C)=O)CC2`, the Potency result is “inactive”.

Take `CC/C(=C(\c1ccccc1)c1ccc(OCCN(C)C)cc1)c1ccccc1`: the Potency was 24.3 µM (active) [middle of 5 runs].

In the case of `NC=O`, the Potency entry was “inactive”.

As to `C/C=C/C=C/C(=O)O`, the Potency result is “inactive”.

`O=NO`: the Potency entry is “inactive”.

Take `O=C1NS(=O)(=O)c2ccccc21`: the Potency entry was “inactive”.

In the case of `C[C@]12CC[C@@H]3c4ccc(O)cc4CC[C@H]3[C@@H]1CC[C@@H]2O`, the Potency result was “inactive”.

On to `CCCOC(=O)c1cc(O)c(O)c(O)c1`, for which the Potency entry was “inactive”.

As to `C=C(C)C1CC=C(C)CC1` (stereo not given), the Potency entry was “inactive”.

For the molecule `CC(C)CC(C)CC(O)CC(C)C` (stereo not given), the Potency entry was “inactive”.

In the case of `CC(=O)/C=C/C1=C(C)CCCC1(C)C`, the Potency result was “inactive”.
